# Assays:
# Experiment in all cases: thermal shift delta Tm vs DMSO control; higher = stronger stabilization (binding)
# Conditions in all cases: 12.5 µM; protein concentration 2 µM
# LOC_OS01G57100-cb003 = system: LOC_OS01G57100-cb003
# In short: (§1)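 Purified, E. coli-expressed rice kinase domain constructs were tested by differential scanning fluorimetry in 96-well plates: 19.5 μl of 2 μM kinase in 100 mM potassium phosphate pH 7.5, 150 mM NaCl, 10% glycerol, 5 × SYPRO Orange, plus compound in DMSO. Fluorescence was read from 25°C to 95°C at 0.05°C/s. Melting temperatures came from Boltzmann fits, and the shift is the triplicate mean relative to protein with DMSO alone.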
# LOC_OS01G60330-cb001 = system: LOC_OS01G60330-cb001
# In short: as §1
# LOC_OS01G60700-cb002 = system: LOC_OS01G60700-cb002
# In short: as §1
# LOC_OS01G63280-cb003 = system: LOC_OS01G63280-cb003
# In short: as §1
# LOC_OS01G67340-cb003 = system: LOC_OS01G67340-cb003
# In short: as §1
# LOC_OS01G70970-cb002 = system: LOC_OS01G70970-cb002
# In short: as §1
# LOC_OS02G07810-cb001 = system: LOC_OS02G07810-cb001
# In short: as §1
# LOC_OS02G08530-cb003 = system: LOC_OS02G08530-cb003
# In short: as §1
# LOC_OS02G14120-cb001 = system: LOC_OS02G14120-cb001
# In short: as §1
# LOC_OS02G17970-cb001 = system: LOC_OS02G17970-cb001
# In short: as §1
# LOC_OS02G45750-cb003 = system: LOC_OS02G45750-cb003
# In short: as §1
# LOC_OS02G54510-cb004 = system: LOC_OS02G54510-cb004
# In short: as §1
# LOC_OS03G04050-cb001 = system: LOC_OS03G04050-cb001
# In short: as §1
# LOC_OS03G12390-cb001 = system: LOC_OS03G12390-cb001
# In short: as §1
# LOC_OS03G27990-cb004 = system: LOC_OS03G27990-cb004
# In short: as §1
# LOC_OS03G50450-cb001 = system: LOC_OS03G50450-cb001
# In short: as §1
# LOC_OS03G50810-cb003 = system: LOC_OS03G50810-cb003
# In short: as §1
# LOC_OS04G35114-cb001 = system: LOC_OS04G35114-cb001
# In short: as §1
# LOC_OS04G38480-cb003 = system: T1, LOC_OS04G38480-cb003
# T1 sequence (whole entry): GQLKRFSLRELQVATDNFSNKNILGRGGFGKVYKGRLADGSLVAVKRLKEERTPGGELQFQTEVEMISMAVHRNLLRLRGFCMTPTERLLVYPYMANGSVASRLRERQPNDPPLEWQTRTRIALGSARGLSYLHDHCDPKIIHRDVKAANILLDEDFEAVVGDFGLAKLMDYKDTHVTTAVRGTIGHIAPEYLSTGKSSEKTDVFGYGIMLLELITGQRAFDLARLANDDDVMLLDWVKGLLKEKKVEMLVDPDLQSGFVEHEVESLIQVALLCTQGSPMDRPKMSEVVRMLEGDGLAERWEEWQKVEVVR
# In short: as §1
# LOC_OS04G41100-cb001 = system: T2, LOC_OS04G41100-cb001
# T2 sequence (whole entry): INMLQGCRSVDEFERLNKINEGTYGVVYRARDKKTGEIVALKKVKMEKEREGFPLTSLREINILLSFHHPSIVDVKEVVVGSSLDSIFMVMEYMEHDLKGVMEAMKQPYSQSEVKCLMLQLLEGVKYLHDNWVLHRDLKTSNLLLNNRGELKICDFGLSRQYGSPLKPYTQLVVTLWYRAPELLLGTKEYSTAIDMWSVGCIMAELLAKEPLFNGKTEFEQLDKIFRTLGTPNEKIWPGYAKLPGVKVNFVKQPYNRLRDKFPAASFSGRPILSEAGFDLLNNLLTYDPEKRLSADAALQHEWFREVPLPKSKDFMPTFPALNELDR
# In short: as §1
SMILES,thermal shift delta Tm (LOC_OS01G57100-cb003),thermal shift delta Tm (LOC_OS01G60330-cb001),thermal shift delta Tm (LOC_OS01G60700-cb002),thermal shift delta Tm (LOC_OS01G63280-cb003),thermal shift delta Tm (LOC_OS01G67340-cb003),thermal shift delta Tm (LOC_OS01G70970-cb002),thermal shift delta Tm (LOC_OS02G07810-cb001),thermal shift delta Tm (LOC_OS02G08530-cb003),thermal shift delta Tm (LOC_OS02G14120-cb001),thermal shift delta Tm (LOC_OS02G17970-cb001),thermal shift delta Tm (LOC_OS02G45750-cb003),thermal shift delta Tm (LOC_OS02G54510-cb004),thermal shift delta Tm (LOC_OS03G04050-cb001),thermal shift delta Tm (LOC_OS03G12390-cb001),thermal shift delta Tm (LOC_OS03G27990-cb004),thermal shift delta Tm (LOC_OS03G50450-cb001),thermal shift delta Tm (LOC_OS03G50810-cb003),thermal shift delta Tm (LOC_OS04G35114-cb001),thermal shift delta Tm (LOC_OS04G38480-cb003),thermal shift delta Tm (LOC_OS04G41100-cb001)
CN1CCN(c2cccc(Nc3nc4c(-c5ccc(S(C)(=O)=O)cc5)cccn4n3)c2)CC1,0.76 °C,13.8 °C,0.45 °C,0.49 °C,1.35 °C,0.37 °C,0.59 °C,1.34 °C,6.3 °C,0.48 °C,2.02 °C,0.36 °C,0.44 °C,0.47 °C,1.72 °C,2.95 °C,1.65 °C,2.23 °C,1.42 °C,0.46 °C
CC(C)(C)c1cc(/C=C(\C#N)C(N)=S)cc(C(C)(C)C)c1O [Tyrphostin AG 879],5.01 °C,3.04 °C,4.7 °C,–,–,2.23 °C,2.55 °C,2.78 °C,4.98 °C,3.25 °C,–,6.54 °C,0.85 °C,2.51 °C,1 °C,0.98 °C,2.05 °C,1.68 °C,2.13 °C,1.27 °C
O=C(O)c1cc(O)c2c(c1)[C@@H]([C@H]1c3cc(C(=O)O)cc(O)c3C(=O)c3c(O[C@@H]4O[C@H](CO)[C@@H](O)[C@H](O)[C@H]4O)cccc31)c1cccc(O[C@@H]3O[C@H](CO)[C@@H](O)[C@H](O)[C@H]3O)c1C2=O [Sennoside B],5.41 °C,–,2.73 °C,19.9 °C,–,1.98 °C,0.69 °C,0.42 °C,0.03 °C,3.25 °C,0.1 °C,-0.47 °C,1.23 °C,0.74 °C,0.89 °C,0.17 °C,1.04 °C,0.32 °C,3.9 °C,0.24 °C
CN1CCN(c2ccc(Nc3cc(-c4cccc(-n5ccc6cc(C7CC7)cc(F)c6c5=O)c4CO)cn(C)c3=O)nc2)CC1,0.99 °C,0.83 °C,1.11 °C,0.24 °C,-0.1 °C,1.04 °C,0.37 °C,1.24 °C,0.2 °C,0.75 °C,0.34 °C,-0.3 °C,0.53 °C,-0.21 °C,0.57 °C,0.67 °C,0.5 °C,0.26 °C,1.08 °C,0.45 °C
CS(=O)(=O)CCNCc1ccc(-c2ccc3ncnc(Nc4ccc(OCc5cccc(F)c5)c(Cl)c4)c3c2)o1 [Lapatinib],3.37 °C,6.75 °C,1.03 °C,–,1.58 °C,1.28 °C,1.88 °C,1.24 °C,0.15 °C,1.82 °C,0.06 °C,-0.31 °C,0.53 °C,1.17 °C,0.47 °C,1.2 °C,1.16 °C,2.03 °C,3.11 °C,0.92 °C
Cc1n[nH]c2ncc(C(=O)N3CCC[C@H]3c3ccc(Cl)cc3)cc12,0.92 °C,0.11 °C,0.24 °C,0.09 °C,0.25 °C,0.34 °C,-0.7 °C,1.34 °C,1.35 °C,0.38 °C,0.21 °C,0.12 °C,0.41 °C,0.13 °C,0.35 °C,0.17 °C,0.18 °C,0.28 °C,0.98 °C,0.46 °C
Cn1cc(C2=C(c3ccc(Cl)cc3Cl)C(=O)NC2=O)c2ccccc21,6.65 °C,11.5 °C,4.75 °C,15.7 °C,–,7.16 °C,1.24 °C,3.23 °C,12.5 °C,1.77 °C,1.02 °C,0.82 °C,0.78 °C,0.98 °C,0.26 °C,0.6 °C,0.67 °C,1.64 °C,1.13 °C,0.96 °C
Cc1ccccc1-n1c(Cn2nc(-c3cccc(O)c3)c3c(N)ncnc32)nc2cccc(C)c2c1=O,1.41 °C,0.24 °C,1.19 °C,0.18 °C,0.86 °C,0.24 °C,1.1 °C,0.86 °C,-1.12 °C,-0.12 °C,-2.16 °C,-0.05 °C,-0.24 °C,-0.5 °C,–,0.05 °C,0.27 °C,0.34 °C,–,–
C[C@]1(O)C[C@@H](c2nc(-c3ccc4ccc(-c5ccccc5)nc4c3)c3c(N)nccn32)C1 [Linsitinib (OSI-906)],0.52 °C,1.43 °C,1.07 °C,2.13 °C,0.12 °C,0.38 °C,1.27 °C,0.86 °C,0.29 °C,0.89 °C,0.76 °C,0.75 °C,0.57 °C,0.37 °C,0.12 °C,0.28 °C,0.6 °C,3.89 °C,1.28 °C,0.85 °C
C[C@H]1CNC(=O)c2cnn3ccc(nc23)N[C@H](C)c2cc(F)ccc2O1,0.38 °C,-0.02 °C,-0.09 °C,2 °C,1.17 °C,0.74 °C,-0.67 °C,2.82 °C,10.7 °C,-0.27 °C,3.54 °C,6.11 °C,0.53 °C,0.55 °C,0.55 °C,0.87 °C,2.52 °C,2.45 °C,3.37 °C,0.09 °C

# From the supplement of paper PMC9694430
